Screen size: about 4,800 compounds; about 420 (8.8%) showed an effect of 50% or more. The entries come from a sample that favours strong results as a whole.
Tested on: Plasmodium falciparum
Experiment: Confirmatory screen in NF54 nanoGlo assay, in single point, at 2uM, 72h
Assay type: functional, Erythrocyte
Details: timepoint 72 hour

Compound | % Inhibition [%]
O=S(=O)(c1ccc(F)c(Cl)c1)N1CC[C@H](Oc2ccncc2Cl)C1 | 75
O=S(=O)(c1ccc(Br)cc1)N1CCOC12CCCCC2 | -7
Cc1cc(=O)[nH]c(-n2nc(C3CC3)cc2NC(=O)c2ccc(C(C)(C)C)cc2)n1 | 57
O=C(OCC(=O)N1CCN(Cc2ccccc2)CC1)c1nccc2ccccc12 | 1
CCc1ccc(NCc2c(OCc3ccc(Br)cc3)ccc3ccccc23)cc1 | -11
CC(C)CN1C(=O)CC[C@@H](C(=O)NCCCOC(C)C)[C@@H]1c1cccnc1 | -13
COc1cc(N)ccc1OCC(F)F | 2
Cc1c(C(=O)NC2CC2)cc(-c2ccccc2)n1C | -3
CCOC[C@@H](O)CN(Cc1c(-c2ccccc2)noc1N1CCC(C)CC1)CC1CC1 | -7
N#Cc1cnc(NC2CC3CCC2C3)cn1 (stereo not given) | -8
COc1ccc(CN2CC[C@@H]3C(=O)NCCCCCCN(Cc4ccncc4)[C@@H]3C2)cc1Cn1ccnc1 | 47
CCN1CCC(CCNC(=O)c2cc3c(s2)N(CC)CCCC3)CC1 | -7
CN(Cc1ccc(-c2ccccc2)cc1)c1cc([C@H]2C[C@@H](N)C2)nc(N)n1 | 49
Cc1ccc(CN2CCN(C[C@@H](O)Cn3c4ccccc4n4c(=O)cc(C)c(C#N)c34)CC2)c(C)c1 | 89
O=C(Cc1ccccc1F)N1CC(n2cnnc2C2CCOCC2)C1 | -14
CN1CCN(C(=O)[C@@H]2Cc3ccccc32)CC1 | 2
Cc1ccc(S(=O)(=O)N(CC(=O)NC2CCN(C)CC2)c2cccc(Cl)c2)cc1 | -7
COc1ccccc1OCc1nn2c([C@H]3CCCN(S(C)(=O)=O)C3)nnc2s1 | -3
CC[C@H]1Cn2c(C(=O)NCc3ccc4c(c3)OCO4)cc3c(Cl)ccc(c32)O1 | -11
Cc1ccc(S(=O)(=O)Nc2c(S(=O)(=O)c3ccccc3)c3nc4ccccc4nc3n2CCc2ccccc2)cc1 | 97

Compound | % Inhibition [%]
CCOc1cc(=O)c(C(=O)N2CCC(C(N)=O)CC2)nn1-c1ccc(F)cc1 | -6
CC(=O)c1cccc(NC(=O)c2nonc2C)c1 | -11
COc1ccc(CNCc2ccc(C)cc2)cc1Cn1ccnc1 | 42
CC(C)c1cccc(Nc2nc3ccncc3n(C(C)C)c2=O)c1 | 95
COc1ccc(CC(=O)Nc2cc(C)n(-c3cccc(Cl)c3)n2)cc1 | 81
Cc1cc2nnc(-c3nc4ccccc4[nH]3)c(N)n2n1 | -10
CCOC(=O)N(c1ccccc1)[C@H]1CC(=O)N(c2ccccc2)C1=O | 1
COc1ccccc1[C@H]1CC(O)=Nc2c1ncn2-c1cc(F)ccc1F | -3
Cc1c(C(=O)N2CCCCC2)cccc1N1CCNC1=O | -15
CCc1ncoc1C(=O)NCC(F)(F)c1cc(F)cc(F)c1 | -10
COc1ccc(CN2CCC(C(=O)NCCCN3CCOCC3)CC2)c(OC)c1 | 4
CCc1ccc(/C=C/c2c[nH]c3ccccc23)[n+](CC)c1 | 89
N#Cc1c(-c2ccccc2)cc(-c2ccccc2)nc1S(=O)(=O)Cc1ccccc1 | 35
CC(c1ccccc1)N1C(=O)c2ccccc2C1c1c[nH]c2ccccc12 (stereo not given) | 23
O=C(c1c(F)cccc1F)N1C[C@@H]2CCCN2c2ccc(C(F)(F)F)cc21 | -13
CCC(C)C(NC(=O)c1ccccc1NC(=O)c1ccco1)C(=O)N1CCCCCC1 (stereo not given) | -9
Cc1ccc(S(=O)(=O)NCC2(CNS(=O)(=O)c3ccc(C)cc3)CN(S(=O)(=O)c3ccc(C)cc3)C2)cc1 | 7
C#Cc1cc(C(F)(F)F)cc(C#N)c1N | 5
COc1ccc(NC(=O)c2nc(Nc3ccccc3)c3ccccc3n2)cc1 | 17
Cc1cccc(-c2nc3nc(C)c(CC(=O)N4CCCCC4)c(C)n3n2)c1 | 1

Compound | % Inhibition [%]
CC1CCCC(C)N1C(=O)CN(C)c1cccc2cccnc12 (stereo not given) | -7
O=c1cc2c(nn1Cc1ccccc1Cl)-c1ccccc1CC2 | -8
NC(=O)C1CCN(C(=O)Nc2nc(C(F)(F)F)cs2)CC1 | 5
CNc1nc(NCCc2ccccc2)nc2ccccc12 | 80
COCCN(CC1CN(Cc2ccsc2)CC1c1cccc(F)c1)C(=O)C(C)C (stereo not given) | 2
Cn1ccc(CN2CCN(c3ccccc3)CC2)n1 | 1
CN1CCN(Cc2cc3cc4c(cc3nc2-c2ccc(Cl)cc2)OCO4)CC1=O | 53
NC[C@H]1CN(CCc2cccc(Cl)c2)C(=O)O1 | -8
CC(C)N(C(=O)c1cc(O)nc2ccccc12)C1CC1 | -2
Cc1cc(C(=O)NC(C2CC2)C2CC2)c(C)o1 | -2
Cc1nn(CCc2nnc(-c3ccc4c(c3)OCO4)o2)c(C)c1Cl | -3
COc1cccc(-c2cc(C(=O)Nc3cc(Cl)ccc3C)c3c(C)nn(C)c3n2)c1 | -15
N[C@H]1C[C@H](c2cc(NCCCc3cccnc3)nc(C3CC3)n2)C1 | 75
O=C(Cc1c(Cl)cccc1Cl)N1CC[C@]2(CCOC2)C1 | -8
CCC1CN2CCCC2CN1C(=O)Nc1nc2ccccc2s1 (stereo not given) | -1
CN(C)Cc1ccc(NC(=O)c2cc(F)cc3c(=O)c4cc(F)ccc4[nH]c23)cc1 | 79
Clc1ccc(C[n+]2ccc(-c3nc4ccccc4o3)cc2)c(Cl)c1 | 58
OCCNCc1ccc(Cl)cc1Cl | 0
Cc1cc(C)n2cc(COC(=O)Cn3c(C)cc4ccccc43)nc2n1 | -2
O=C(NC1CC1)c1nc(C(=O)N2CCN(c3ccccn3)CC2)cs1 | -1

— ChEMBL document CHEMBL4888484, “Replenishing the malaria drug discovery pipeline: Screening and hit evaluation of the MMV Hit Generation Library 1 (HGL1) against asexual blood stage Plasmodium falciparum ,using a nano luciferase reporter read-out” (2022)
